Records with an inconclusive call do not appear. Where a call stands in place of a potency, no number is given. Values without a mark were called inactive. Active and inactive are the calls of the source. Calls follow the shape of the dose curve; as a rule, active = well fitted inhibition curve with a large enough effect; inconclusive = small, poorly fitted or top-dose-only effect; inactive = no such curve, though single readings can be large or run the other way.
What was measured:
[1] = tested on: Zika virus NS2B-NS3 protease (unlinked complex); assay: Primary screen GU Rhodamine qHTS for Zika virus inhibitors: Unlinked NS2B-NS3 protease assay (AID 1347159); conditions: Recombinant ZIKV NS2B-NS3 protease, Rhodamine110 substrate fluorescence; series mostly up to 107 µM; also: nearly all actives have a fitted effect of over 60% in size
How it was run: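 Noncovalent NS2B hydrophilic domain–NS3 protease domain complex (25 nM) preincubated 15 min at room temperature with compounds (up to 114 microM) in 10 mM Tris-HCl pH 8.0, 0.01% Tween 20; 1.5 microM Rhodamine110 substrate added, fluorescence change over 15 min fitted to Hill equation.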

[2] = tested on: Zika virus NS2B-NS3 protease (linked construct); assay: Primary screen NINDS Rhodamine qHTS for Zika virus inhibitors (AID 1347160); conditions: purified NS2B-NS3 protease, Rhodamine110 substrate fluorescence; series mostly up to 57.1 µM; also: nearly all actives have a fitted effect of over 55% in size
How it was run: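 Purified linked NS2B-NS3 protease (NS2B hydrophilic domain joined to NS3 protease by flexible linker), 25 nM in 10 mM Tris-HCl pH 8.0, 0.01% Tween 20. Compounds titrated, 15 min preincubation at room temperature; 1.5 microM Rhodamine110 substrate, FITC fluorescence change over 15 min.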
Potency is read from the fitted curve at half-maximal effect.

SMILES | Potency [1] | Potency [2] | activity change, negative = inhibition [1] | outcome [2]
COc1cc(O)c2c(c1)C1=C[C@H](O)[C@@H](O)C[C@]1(C)OC2=O | inactive | inactive | – | –
OC[C@H]1O[C@@H](OC(CCCCc2ccc(O)cc2)CCc2ccc(O)cc2)[C@H](O)[C@@H](O)[C@@H]1O (stereo partly specified) | inactive | inactive | – | –
N#C[C@@H]1CCCN1C(=O)CNC12CC3CC(CC(O)(C3)C1)C2 | inactive | inactive | – | –
Cc1cc(C)cc(C(=O)NOCCCCCC(=O)NO)c1 | inactive | inactive | – | –
CNC12CC3C[C@@](C)(C1)C[C@](C)(C3)C2 | inactive | inactive | – | –
C=C[C@H]1[C@H](O[C@@H]2O[C@H](CO)[C@@H](O)[C@H](O)[C@H]2O)OC=C(C(=O)OC)[C@H]1C/C=C(/C=O)[C@@H]1C(C(=O)OC)=CO[C@@H](O[C@@H]2O[C@H](CO)[C@@H](O)[C@H](O)[C@H]2O)[C@@H]1C=C | inactive | inactive | – | –
COc1cc(/C=C/C=O)cc(OC)c1O[C@@H]1O[C@H](CO)[C@@H](O)[C@H](O)[C@H]1O | inactive | inactive | – | –
C=C1CC[C@@H]2[C@@](C)(CO[C@@H]3O[C@H](CO)C(O)[C@H](O)C3O)[C@H](O)CC[C@@]2(C)[C@@H]1CC/C(C)=C/CO (stereo partly specified) | inactive | inactive | – | –
CC(=O)OC[C@]12[C@H](OC(C)=O)C(=O)[C@@H]3[C@@H](OC(C)=O)[C@@]14O[C@@]3(C)COC(=O)c1cccnc1[C@@H](C)[C@H](C)C(=O)O[C@@H]([C@H](O)[C@@H]2OC(C)=O)[C@]4(C)O | inactive | inactive | – | –
CC1(C)CC(NC(=O)C(=O)Nc2ccc(Br)cc2)CC(C)(C)N1 | inactive | inactive | – | –
COC(=O)c1cc(OC)c(O[C@@H]2O[C@@H](C)[C@H](O)[C@@H](O)[C@H]2O)c(OC)c1 | inactive | inactive | – | –
CC1(C)CC[C@]2(C(=O)O)CC[C@]3(C)C(=CCC4[C@@]5(C)CC[C@H](O[C@@H]6O[C@H](C(=O)O)[C@@H](O[C@@H]7OC[C@@H](O)[C@H](O)[C@H]7O)[C@H](O)[C@H]6O)C(C)(C)C5CC[C@]43C)C2C1O (stereo partly specified) | inactive | inactive | – | –
CC(=O)C1=C(C)N(c2cccc(C(F)(F)F)c2)C(=O)N[C@H]1c1ccc(C#N)nc1 | inactive | inactive | – | –
C=CC(C)(C)c1[nH]c2ccccc2c1C[C@@H]1NC(=O)[C@H](Cc2c[nH]c3ccccc23)NC1=O | inactive | inactive | – | –
O=C1NC2CCc3nc4ccccc4c(=O)n3C2=Nc2ccccc21 (stereo unspecified) | inactive | inactive | – | –
C[C@H](C/C=C/C(C)(C)O)[C@H]1CC[C@@]2(C)[C@@H]3[C@@H](O[C@@H]4O[C@H](CO)[C@@H](O)[C@H](O)[C@H]4O)C=C4C(CC[C@H](O)C4(C)C)[C@]3(C=O)CC[C@]12C (stereo partly specified) | inactive | inactive | – | –
COC(=O)C1=CO[C@@H](O)C2C(CO)=CCC12 (stereo partly specified) | inactive | inactive | – | –
CC(C(O)/C=C/C(C)(C)O)C1CCC2(C)C3C(=O)C=C4C(CCC(O)C4(C)C)C3(C)CCC12C (stereo unspecified) | inactive | inactive | – | –
COc1cc(OC)cc(C(=O)Nc2ccc(Cl)c(-c3nc4ccc(N(C)C)cc4[nH]3)c2)c1 | inactive | inactive | – | –
CC[C@H](CO)Nc1nc(NCc2ccc(-c3ccccn3)cc2)c2ncn(C(C)C)c2n1 | inactive | inactive | – | –

SMILES | Potency [1] | Potency [2] | activity change, negative = inhibition [1] | outcome [2]
CCCN1CCN(c2ccc(C(=O)NC3(C(=O)NCC#N)CCCCC3)cc2)CC1 | inactive | inactive | – | –
CCC(C)C(=O)OC1CC(O)C23C4OCC5(C(O)CC2C1(C)C(O)O4)C3C(=O)CC1(C)C(c2ccoc2)CC2OC215 (stereo unspecified) | inactive | inactive | – | –
CC(CCC1(O)OC2CC3C4CCC5CC(O[C@@H]6O[C@H](CO)[C@@H](O)[C@H](O)[C@H]6O[C@@H]6O[C@@H](C)[C@H](O)[C@@H](O)[C@H]6O)C(O)CC5(C)C4CCC3(C)C2C1C)CO[C@@H]1O[C@H](CO)[C@@H](O)[C@H](O)[C@H]1O (stereo partly specified) | inactive | inactive | – | –
COc1c(C)c(OCC(O)C(C)(C)O)cc2c1COC2=O (stereo unspecified) | inactive | inactive | – | –
CC1(C)CC[C@@]2(C(=O)O[C@@H]3O[C@H](CO)[C@@H](O)[C@H](O)[C@H]3O)C(C1)C1=CCC3[C@@]4(C)CC[C@@H](O[C@@H]5O[C@H](C(=O)O)[C@@H](O[C@@H]6OC[C@@H](O)[C@H](O)[C@H]6O)[C@H](O[C@@H]6OC[C@](O)(CO)[C@H]6O)[C@H]5O)C(C)(C)C4CC[C@@]3(C)[C@]1(C)C[C@H]2O (stereo partly specified) | inactive | inactive | – | –
Cc1cccc(Oc2cnc(=O)[nH]c2)c1 | inactive | inactive | – | –
CC(C)c1nnc(-c2ccc(-c3ccccc3)nc2)n1-c1cccc2nonc12 | inactive | inactive | – | –
NCc1ccc(Nc2ncc(F)c(Nc3ccccc3)n2)cc1 | inactive | inactive | – | –
CC(=O)O[C@@H]1C[C@H](O)[C@@]23CO[C@H](O)[C@]1(C)C2C[C@@H](O)[C@]1(C)C3C(=O)[C@H](OC(C)=O)[C@@]2(C)[C@H](c3ccoc3)C[C@H]3O[C@]321 (stereo partly specified) | inactive | inactive | – | –
C/C=C1\[C@H](OC2OC(COC3OC(CO)C(O)C(O)C3O)C(O)C(O)C2O)OC=C(C(=O)OC)[C@H]1CC(=O)OCCc1ccc(O)cc1 (stereo partly specified) | inactive | inactive | – | –
C=C1C[C@]23C[C@H]1CC[C@H]2C1=C[C@H]2OC(=O)[C@@](C)([C@H]1[C@@H]3C(=O)O)[C@H]2O | inactive | inactive | – | –
CCn1cc(NC(=S)Nc2cc(Cl)ccc2OC)c(C(N)=O)n1 | inactive | inactive | – | –
Fc1ccc2nc(CCC#Cc3ccccn3)cn2c1 | inactive | inactive | – | –
CC1(C)CC[C@]2(C(=O)O[C@@H]3O[C@H](CO[C@@H]4O[C@H](CO)[C@@H](O)[C@H](O)[C@H]4O[C@@H]4O[C@H](CO)[C@@H](O)[C@H](O)[C@H]4O)[C@@H](O)[C@H](O[C@@H]4O[C@H](CO)[C@@H](O)[C@H](O)[C@H]4O)[C@H]3O)CC[C@]3(C)C(=CCC4[C@@]5(C)CC[C@@H](O)[C@@](C)(C(=O)O[C@@H]6O[C@H](CO)[C@@H](O)[C@H](O)[C@H]6O)C5CC[C@]43C)[C@@H]2C1 (stereo partly specified) | – | – | 14.6% [at 19.1 µM] | inactive [at 10.7 µM]
c1cn2cc(-c3ccc4cn[nH]c4c3)nc(Nc3ccc(N4CCOCC4)cc3)c2n1 | inactive | inactive | – | –
CC1CCCCN1S(=O)(=O)c1ccc(N2CCCC2=O)cc1 (stereo unspecified) | inactive | inactive | – | –
O=C(O)/C=C/c1cc2c(cc1O[C@@H]1O[C@H](CO)[C@@H](O)[C@H](O)[C@H]1O)OCO2 | inactive | inactive | – | –
C[C@]12C[C@@H](O)[C@@H]3C[C@@]1(O[C@@H]1O[C@H](CO)[C@@H](O)[C@H](O)[C@H]1O)[C@]3(COC(=O)c1ccccc1)C(=O)O2 | inactive | inactive | – | –
CNC(=O)c1cccc(-c2ccc3c(N4CCOC[C@@H]4C)nc(N4CCOC[C@@H]4C)nc3n2)c1 | inactive | inactive | – | –
CC(O)/C=C/C1C(C)C(O[C@@H]2O[C@H](CO)[C@@H](O)[C@H](O)[C@H]2O)C(O)CC1(C)C (stereo partly specified) | inactive | inactive | – | –

SMILES | Potency [1] | Potency [2] | activity change, negative = inhibition [1] | outcome [2]
Cc1nc(NC(=O)N2CCCC2C(N)=O)sc1-c1csc(C(C)(C)C)n1 (stereo unspecified) | inactive | inactive | – | –
CC(C)=CCC/C(C)=C/CO[C@@H]1O[C@H](CO)[C@@H](O)[C@H](O)[C@H]1O | inactive | inactive | – | –
O=C1C=CC2OC(c3ccccc3)C(O)C2O1 (stereo unspecified) | inactive | inactive | – | –
COc1ccc(-c2nc(-c3ccc(-c4cccc(Cl)c4)o3)[nH]c2-c2ccc(OC)cc2)cc1 | inactive | inactive | – | –
COc1cc2ncnc(Nc3ccc(F)c(Cl)c3)c2cc1NC(=O)/C=C/CN1CCCCC1 | inactive | inactive | – | –
O=C(/C=C/c1cccc(S(=O)(=O)Nc2ccccc2)c1)NO | inactive | inactive | – | –
C[C@@H]1COCCN1c1cc(C2(S(C)(=O)=O)CC2)nc(-c2cccc3[nH]ccc23)n1 | inactive | inactive | – | –
O=C(O)c1cccc(S(=O)(=O)N2CCc3ccccc3C2)c1 | inactive | inactive | – | –
C[C@@H]1CC[C@]2(C(=O)OC3OC(CO)C(O)C(O)C3O)CC[C@]3(C)C(=CCC4[C@@]5(C)CC[C@H](O)[C@](C)(C(=O)O)C5CC[C@]43C)C2[C@]1(C)O (stereo partly specified) | inactive | inactive | – | –
O=C(Cc1ccc(-c2ccccc2)cc1)NC1CCC1 | inactive | inactive | – | –
O=C(C(c1ccccc1)c1ccccc1)N1CCN(CC(O)COc2cccc3ncccc23)CC1 (stereo unspecified) | inactive | inactive | – | –
Cc1ccccc1-n1c([C@H](C)Nc2nc(N)nc3nc[nH]c23)nc2cccc(C)c2c1=O | inactive | inactive | – | –
CC(C)C(C(=O)N(C)C(C)C(N)=O)N(C)C(=O)C1CCCN1C(=O)/C=C/C=C/C(O)C(C)O (stereo unspecified) | inactive | inactive | – | –
C[C@@H]1O[C@@H](O[C@H]2[C@H](O)[C@@H](C(=O)O)O[C@@H](O[C@H]3CC[C@@]4(C)C(CC[C@]5(C)C4CC=C4C6CC(C)(C)CC[C@]6(C(=O)O)CC[C@]45C)C3(C)C)[C@@H]2O[C@@H]2OC[C@@H](O)[C@H](O)[C@H]2O)[C@H](O)[C@H](O)[C@H]1O (stereo partly specified) | 8.91 µM (active) | 3.1 µM (active) | – | –
Cc1cnc(NC(=O)Nc2cc(Br)c(C)cc2OCC2CNCCO2)cn1 (stereo unspecified) | inactive | inactive | – | –
CC1(C)C2CC(OC3OC(COC4OCC(O)(CO)C4O)C(O)C(O)C3O)C1(C)CC2O (stereo unspecified) | inactive | inactive | – | –
CN1C2CCC1CC(OC(=O)[C@H](CO)c1ccccc1)C2 (stereo partly specified) | inactive | inactive | – | –
C[C@@H]1O[C@@H](O[C@H]2[C@@H](OC(=O)[C@]34CCC(C)(C)CC3C3=CCC5[C@@]6(C)C[C@H](O)[C@H](O[C@@H]7O[C@H](C(=O)O)[C@@H](O)[C@H](O)[C@H]7O)[C@@](C)(C(=O)O)C6CC[C@@]5(C)[C@]3(C)CC4)OC[C@H](O)[C@@H]2O)[C@H](O)[C@H](O)[C@H]1O[C@@H]1OC[C@@H](O)[C@H](O)[C@H]1O (stereo partly specified) | inactive | inactive | – | –

Reference: PubChem BioAssay (NCATS)
